Measured values as given in the supplement of paper PMC3334620.
Over roughly 33,000 sequences, “E-score (-0.5 to 0.5)” has its median near -0.0014; the highest 2% begin near 0.25. This excerpt belongs to a sample that is enriched for the highest values.

biological target: T1, Cad1 (UniProt P24813); test: PBM E-score (8-mer binding enrichment) (E-score (-0.5 to 0.5)); higher = stronger / more preferred TF binding; settings: protein concentration: 100 nM; construct: GST-full length
T1 sequence: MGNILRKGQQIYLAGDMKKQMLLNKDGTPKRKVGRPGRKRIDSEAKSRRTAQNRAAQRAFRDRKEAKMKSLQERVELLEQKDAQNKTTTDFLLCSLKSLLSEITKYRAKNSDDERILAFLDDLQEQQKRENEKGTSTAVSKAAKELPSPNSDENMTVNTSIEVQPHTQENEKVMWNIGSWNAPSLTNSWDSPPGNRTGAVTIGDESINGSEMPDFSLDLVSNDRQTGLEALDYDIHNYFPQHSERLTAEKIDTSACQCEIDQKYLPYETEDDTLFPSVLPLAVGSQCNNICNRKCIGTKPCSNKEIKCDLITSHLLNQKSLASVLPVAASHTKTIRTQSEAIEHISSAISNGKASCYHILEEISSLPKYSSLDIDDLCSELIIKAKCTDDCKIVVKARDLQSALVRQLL
Description: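 Universal 'all 10-mer' protein binding microarrays (Agilent AMADID 015681) probed with GST-tagged S. cerevisiae TFs (full-length or DBD) made by in vitro transcription/translation (PURExpress), about 100-200 nM. Bound TF was detected with fluorescent anti-GST. Each ungapped 8-mer (which stands for itself and its reverse complement) is scored by the PBM enrichment score (E-score), a modified Wilcoxon-Mann-Whitney statistic from -0.5 to +0.5, computed with the Universal PBM Analysis Suite. Scale: above 0.35 generally sequence-specific binding.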

| Sequence | PBM E-score |
| --- | --- |
| CAGACAAC | 0.0003 |
| AGGAATTG | 0.0938 |
| AATGCGCT | 0.0389 |
| CACAAGCG | -0.145 |
| TTAACAAA | 0.0927 |
| CGCAACAA | 0.0963 |
| ATGTAATG | 0.281 |
| ACGGACCT | -0.0269 |
| TGCGCTAA | 0.156 |
| ATAAAACA | 0.0107 |
| GAGTTGAC | -0.0116 |
| CGCGGATA | 0.258 |
| CAAGTCCA | -0.0962 |
| ACATGGCC | 0.141 |
| CTTAACTC | 0.0365 |
| ATTCGGGG | 0.0825 |
| AATATGTA | 0.206 |
| CCTGGAAA | -0.0814 |
| CAATATAG | 0.101 |
| ATATTATA | 0.164 |
| ATCGTAGC | 0.0921 |
| CCTGCCCA | -0.0659 |
| ATGTAAGC | 0.305 |
| GAGAGCCC | -0.458 |
| GCTTACAA | 0.308 |

| Sequence | PBM E-score |
| --- | --- |
| AAATCGAA | -0.156 |
| CCTGGTAG | -0.209 |
| GAACCTGC | -0.018 |
| ATAAGATC | 0.0938 |
| AGATACAG | 0.0445 |
| ACACAGCG | 0.251 |
| AATTTATG | 0.229 |
| CCGAAGAG | -0.0285 |
| CGACTAAG | -0.00537 |
| ATTACGAA | 0.327 |
| GCTTAGTA | 0.344 |
| GCAATCCA | 0.0441 |
| GCATCTAA | 0.194 |
| AGAGCCCT | -0.122 |
| GGAATCGA | 0.00927 |
| CCAATTGC | -0.114 |
| AAAGAACC | 0.0643 |
| ATTCGTTG | 0.258 |
| AACTTGAA | 0.109 |
| GACGGAGA | 0.038 |
| ATCTTCAC | -0.0332 |
| ATATATCC | 0.297 |
| ATTACAAA | 0.425 |
| CTTCCTAA | 0.0434 |
| CGGGCAGA | 0.0491 |

| Sequence | PBM E-score |
| --- | --- |
| AGCTATTC | -0.215 |
| CATTCAGG | -0.0709 |
| ACACGCGG | 0.0311 |
| CCAGCTAA | -0.0477 |
| AGCTACTA | 0.0659 |
| AATATTAT | 0.194 |
| CGTTCGTC | 0.248 |
| AACCCCGC | -0.159 |
| CGGGTAGA | 0.0106 |
| CGCTTCTC | -0.0668 |
| ACGATCGA | 0.254 |
| ATGATTAA | 0.32 |
| AGTAATAT | 0.346 |
| ATAATCAG | 0.225 |
| AGCGCCAA | -0.0679 |
| ATCTAGGC | -0.102 |
| ATCGCGCA | 0.0635 |
| ACACGCGA | 0.143 |
| GATGCAGA | 0.146 |
| CATTAGTA | 0.304 |
| AATACACT | 0.158 |
| GATCGCGA | 0.132 |
| CTGAGGGA | -0.0379 |
| AGAAGGCT | -0.299 |
| GTGCGCTA | 0.0718 |

| Sequence | PBM E-score |
| --- | --- |
| ATAGCTAA | 0.0748 |
| ATTAACTA | -0.00319 |
| AGACCACA | -0.0838 |
| GTCGGATA | 0.0779 |
| AGGTCCGG | 0.0244 |
| ATCGTGCG | 0.325 |
| CACTGCGC | -0.0286 |
| AAGTTGAG | 0.0317 |
| CACTAATA | 0.183 |
| GCTCATGA | 0.0686 |
| GGACTTGA | -0.232 |
| GGCTGACC | -0.121 |
| ACGCATGA | 0.0155 |
| ACGCCTAT | -0.161 |
| TTAACTAA | 0.291 |
| AATATAGG | 0.123 |
| CGTTAGTA | 0.289 |
| CAATCGAA | 0.0916 |
| AATTAGTA | 0.316 |
| CTTGCGAA | 0.184 |
| TCACAAAA | 0.253 |
| TCGCGAAA | 0.168 |
| CCGCGCCG | 0.174 |
| AACTAAAG | 0.2 |
| GATCCTAC | 0.00192 |

| Sequence | PBM E-score |
| --- | --- |
| AACGGAAA | 0.219 |
| CTGCTGAC | 0.275 |
| ATAAGCCA | 0.063 |
| CCCGTATC | -0.15 |
| AAGCACAG | 0.0641 |
| AAGCCCAC | -0.0637 |
| AACCTTGG | -0.168 |
| CTTATATA | 0.331 |
| ACTCGCGC | 0.0881 |
| CCGACCTC | -0.0414 |
| GTATCAAA | 0.142 |
| ACAACCAG | 0.145 |
| ACACCTGC | 0.0761 |
| AGTCCTAC | -0.0257 |
| GTTGGAAA | -0.0664 |
| AAATAATC | 0.198 |
| AATAATTG | 0.0365 |
| CGTATGGC | 0.14 |
| AGCGGACC | -0.113 |
| AAAATTAT | 0.285 |
| GGTCGCGA | 0.273 |
| CAACGATA | 0.174 |
| GAGTCCGC | -0.377 |
| ACTATAGA | -0.00757 |
| TGACGTCA | 0.334 |

| Sequence | PBM E-score |
| --- | --- |
| CAGTTATA | -0.0494 |
| ACTAACAG | 0.193 |
| AAATTACA | 0.191 |
| ACCAATAC | -0.106 |
| GTCATGAA | 0.0483 |
| GGCTATTA | 0.175 |
| GCTAATAC | 0.152 |
| ACCGCGAG | -0.00282 |
| CATAGGGC | -0.163 |
| ACCCGCGA | 0.0834 |
| GGAACTAC | -0.0515 |
| AATTACAG | 0.161 |
| ATTAAAAT | 0.253 |
| CCAGTTTC | -0.155 |
| GATTGACC | -0.149 |
| TAATTACA | 0.265 |
| AAGCGACT | -0.0195 |
| GACCTCCC | -0.247 |
| AGTCGCGG | -0.179 |
| CAATACTA | 0.0552 |
| CTTACGTC | -0.0353 |
| GGCCAATA | 0.0295 |
| GCGTCGAA | 0.116 |
| GACTAAAA | 0.114 |
| GCGAAATA | -0.0552 |

| Sequence | PBM E-score |
| --- | --- |
| GATTGTAC | -0.082 |
| AACGAACG | 0.0769 |
| GCTCGGTA | -0.203 |
| CCCGCCGA | -0.0624 |
| ATAATCGA | 0.146 |
| ATTATGTG | 0.25 |
| TACTTGAA | 0.0482 |
| CTCGTAAC | 0.112 |
| CTAACGAA | 0.153 |
| AACCAATG | 0.109 |
| GGGAAGAC | -0.154 |
| CGCCGGCG | 0.301 |
| TAGTTATA | 0.068 |
| AATCGGAG | 0.0523 |
| CCTTATTA | 0.211 |
| ACGGAGAC | 0.128 |
| ATGCATTC | 0.196 |
| CTCGGCAG | 0.136 |
| CCTTACTA | 0.211 |
| AAATCCTC | -0.0802 |
| AAATTAAT | 0.288 |
| ACGGCGCC | 0.139 |
